{"source": "PubChem BioAssay (NCATS)", "note": "Results filed as inconclusive are left out. The source made the active and inactive calls. The call rests on the fitted dose curve; in most records, active means well fitted cell-killing curve with a large enough effect; inconclusive means small, poorly fitted or top-dose-only effect, or effect the other way; inactive means no such curve, though single readings can be large or run the other way.", "data": [{"assay": "MultiTox-Fluor Cytotoxicity Assay - LYMP1-002 - Dead Cells (AID 960);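 further: 0% = DMSO and 100% = tetraoctylammonium bromide; nearly all actives have a fitted effect of over 60% in size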", "settings": "LYMP1-002 lymphoblastoid cells, dead-cell protease fluorescence; series mostly up to 46.1 µM; cytotoxicity (dead cells): at the top concentration", "description": "NIH Chemical Genomics Center [NCGC]\nNIH Molecular Libraries Screening Centers Network [MLSCN]\nNational Institutes of Environmental Health Sciences [NIEHS]\nNational Toxicology Program [NTP]\nWe have developed a 1536-well cell-based assay for quantitative high throughput screening (qHTS) against a number of cell lines to determine in vitro cytotoxicity of small molecules. This particular assay uses a human lymphoblastoid cell line (LYMP1-002) purchased from Coriell Institute.\nNCGC Assay Protocol Summary:\nThe MultiTox-Fluor Cytotoxicity Assay (Promega) is a homogeneous method to simultaneously measure the relative number of live and dead cells in culture by detecting changes in cell membrane integrity. There are two fluorogenic peptide substrates in the assay reagent. Viable cells are determined when the cell-permeant substrate (GF-AFC) enters the cell and is cleaved by protease from live cells resulting in liberated fluorophore. This live-cell protease activity restricted to viable cells is proportional to cell number. The dead cells are determined by using fluorogenic cell-impermeant peptide substrate (bis-AAF-R110) which cleaved by dead cell proteases leaking from damaged cell membrane.\nUsing the MultiTox-Fluor Cytotoxicity Assay, the relative number of dead cells was measured in the lymphoblastoid cell line with complete culture medium following compound treatment for 16 hours. The assay was performed in opaque black Kalypsys 1536-well plates. In the screen, tetraoctylammonium bromide was used as positive control. Library compounds were measured for their ability to cause acute toxicity in the cell line, as reflected by an increase in dead cell protease activity, in a concentration-dependent manner. Data were normalized to the controls for basal activity (DMSO only) and 100% stimulation (15 uM tetraoctylammonium bromide). AC50 values were determined from concentration-response data modeled with the standard Hill equation.\nqHTS protocol for MultiTox-Fluor Cytotoxicity assay\n[Step] [Parameter] [Value] [Description]\n1. Reagent; 5 uL; 2500 lymphoblastoid cells/well\n2. Time; 5 hr; 37 C incubation\n4. Controls; 23 nL; Tetraoctylammonium bromide 6.4pM to 92 uM\n5. Time; 16 hr; 37 C incubation\n6. Reagent; 5 uL; MuliTox-Fluor Assay reagent\n7. Time; 60 min; Room Temperature\n8. Detection; dead-cell fluorescence (Ex/Em=485/520); EnVision plate reader\nKeywords: cytotoxicity, lymphoblastoid cell line, fluorescence, NTPHTS, NTPHTS_NCGC, NIEHS, EPA, DSSTox, MLSMR, MLSCN, NIH Roadmap, qHTS, NCGC", "values": [{"smiles": "CCCCOC(=O)c1ccc(O)cc1", "cytotoxicity (dead cells)": "-0.357% (inactive)"}, {"smiles": "NC(=O)N/N=C/c1ccc([N+](=O)[O-])o1", "cytotoxicity (dead cells)": "-0.32% (inactive)"}, {"smiles": "Cc1cc(CC(=O)O)n(C)c1C(=O)c1ccc(Cl)cc1", "cytotoxicity (dead cells)": "21.9% (inactive)"}, {"smiles": "O=C1O[C@H]([C@@H](O)CO)C(O)=C1O", "cytotoxicity (dead cells)": "-2.1% (inactive)"}, {"smiles": "C[C@]12C[C@H](O)[C@H]3[C@@H](CCC4=CC(=O)CC[C@@]43C)[C@@H]1CC[C@@H]2C(=O)CO", "cytotoxicity (dead cells)": "0.283% (inactive)"}, {"smiles": "Cc1cc2nc3c(=O)[nH]c(=O)nc-3n(C[C@H](O)[C@H](O)[C@H](O)CO)c2cc1C", "cytotoxicity (dead cells)": "29.9% (inactive)"}, {"smiles": "CCCCCCCCCCCCOS(=O)(=O)O", "outcome": "inactive"}, {"smiles": "[Cl][In]([Cl])[Cl]", "cytotoxicity (dead cells)": "3.35% (inactive)"}, {"smiles": "NCCNCCNCCNCCN", "cytotoxicity (dead cells)": "-12.3% (inactive)"}, {"smiles": "NC(=O)c1ncn([C@@H]2O[C@H](CO)[C@@H](O)[C@H]2O)n1", "cytotoxicity (dead cells)": "-17.1% (inactive)"}, {"smiles": "COc1ccccc1O", "outcome": "inactive"}, {"smiles": "CC12CCC(CC1)C(C)(C)O2", "cytotoxicity (dead cells)": "0.686% (inactive)"}, {"smiles": "NCCNCCNCCN", "cytotoxicity (dead cells)": "14.5% (inactive)"}]}]}
